From PubChem BioAssay AID1835 (Johns Hopkins Ion Channel Center, 2009)
Out of some 2,400 compounds screened, about 750 (31%) were called active.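 Rule for the calls: active = median signal gain over dofetilide-blocked control wells reaching their mean plus 3 SD, so readout 1 at least 0; inactive = the rest.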 This is one part of the list.

Molecular target: Voltage-gated inwardly rectifying potassium channel KCNH2 (Homo sapiens) (UniProt Q12809)
Assay: modulators restoring hERG flux under dofetilide – cell-based, thallium flux, duplicate retest, dofetilide IC70, confirmation (AID 1835)
Settings: hERG cell line, FluxOR thallium flux, dofetilide-blocked; at 10 µM; stronger effect = higher value

Chain of Voltage-gated inwardly rectifying potassium channel KCNH2 (Homo sapiens) (Q12809 whole entry, looked up): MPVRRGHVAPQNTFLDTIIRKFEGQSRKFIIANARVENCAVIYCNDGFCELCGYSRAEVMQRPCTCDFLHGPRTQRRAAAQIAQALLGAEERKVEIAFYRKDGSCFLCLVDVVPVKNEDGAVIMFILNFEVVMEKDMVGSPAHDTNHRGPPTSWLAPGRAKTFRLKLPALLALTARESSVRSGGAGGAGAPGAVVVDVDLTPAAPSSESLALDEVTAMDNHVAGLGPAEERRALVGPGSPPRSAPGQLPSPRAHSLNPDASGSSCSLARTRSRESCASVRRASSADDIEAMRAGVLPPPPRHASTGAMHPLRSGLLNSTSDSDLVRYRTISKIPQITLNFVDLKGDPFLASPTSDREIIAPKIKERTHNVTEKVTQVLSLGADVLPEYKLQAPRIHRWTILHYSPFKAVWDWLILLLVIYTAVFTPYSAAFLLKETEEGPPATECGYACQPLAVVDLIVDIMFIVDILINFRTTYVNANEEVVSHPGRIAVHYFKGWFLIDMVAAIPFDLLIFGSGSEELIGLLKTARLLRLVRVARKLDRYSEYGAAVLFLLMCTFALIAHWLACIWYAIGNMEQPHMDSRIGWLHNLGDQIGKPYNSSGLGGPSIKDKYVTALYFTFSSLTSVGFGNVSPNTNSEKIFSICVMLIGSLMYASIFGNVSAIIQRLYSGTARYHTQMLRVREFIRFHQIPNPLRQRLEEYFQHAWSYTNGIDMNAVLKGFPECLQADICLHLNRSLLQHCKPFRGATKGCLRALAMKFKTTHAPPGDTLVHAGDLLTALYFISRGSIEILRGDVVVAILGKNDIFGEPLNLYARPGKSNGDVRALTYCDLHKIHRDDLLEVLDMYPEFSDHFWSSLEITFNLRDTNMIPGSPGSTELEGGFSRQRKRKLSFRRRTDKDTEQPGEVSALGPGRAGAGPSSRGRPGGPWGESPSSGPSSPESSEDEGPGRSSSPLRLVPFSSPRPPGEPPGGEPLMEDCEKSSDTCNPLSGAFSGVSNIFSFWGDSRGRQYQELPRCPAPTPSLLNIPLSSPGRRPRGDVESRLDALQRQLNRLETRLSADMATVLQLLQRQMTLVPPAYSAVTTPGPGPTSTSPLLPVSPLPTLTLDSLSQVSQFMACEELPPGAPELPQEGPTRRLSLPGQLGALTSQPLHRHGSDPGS

Compound | activity increase over dofetilide control, less the hit threshold
COc1ccc(CCNC(=O)c2cc3ccccc3oc2=O)cc1 | -8% (inactive)
CCCNC(=O)CN1C(=O)NC(Cc2c[nH]c3ccccc23)C1=O (centres undefined) | -22% (inactive)
CC(NC(=O)C1CCN(S(=O)(=O)c2cccc3cccnc23)CC1)c1ccccc1 (centres undefined) | -15% (inactive)
CC(=O)c1c(N)[nH]c(-c2ccccc2)nc1=S | 1% (active)
COc1ccc(NC(=S)Nc2ccccn2)cc1 | -11% (inactive)
CC12CCC3(CO)COC(c4ccccc4O1)C2C3 (centres undefined) | -5% (inactive)
Cc1cccc(/C=N/n2c(COc3ccccc3)n[nH]c2=S)c1 | 1% (active)
CC1Oc2ccccc2N(CC(=O)N2CCCCCC2)C1=O (centres undefined) | -19% (inactive)
Cc1cc(=O)oc2cc(OC(C(=O)O)c3ccccc3)ccc12 (centres undefined) | -19% (inactive)
CCOc1ccccc1C(=O)NC1CC2CCCC(C1)N2Cc1nnnn1Cc1ccco1 (centres undefined) | -24% (inactive)
O=C(NC(=S)Nc1nc(-c2ccc(Br)cc2)cs1)c1ccco1 | 10% (active)
Cc1ccc(C(=O)NC(=S)N2CCN(c3cc(C)ccc3C)CC2)cc1 | -3% (inactive)
CC(C)CC1C(C#N)=C(N)Oc2n[nH]c(-c3cccs3)c21 (centres undefined) | -16% (inactive)
CCCCc1cc(=O)oc2c(C)c(OCC(=O)NCc3ccccn3)ccc12 | -9% (inactive)
O=c1c2ccccc2nc(-c2ccc(Cl)c(Cl)c2)n1O | 36% (active)
S=C(N/N=C/c1cccc2ccccc12)Nc1cccc(Cl)c1 | -8% (inactive)
Cc1cc(C)c2nc(NC(=O)C3CCCO3)sc2c1 (centres undefined) | -8% (inactive)
O=C(NC(=S)Nc1cccc([N+](=O)[O-])c1)c1ccco1 | -16% (inactive)
Cc1ccc(C)c(NC(=S)NNC(=O)c2csc3c2CCC(C)C3)c1 (centres undefined) | 9% (active)
O=C1c2cccc3cccc(c23)C(=O)C1(O)O | -24% (inactive)
O=C(O)CN1C(=O)C(=O)N(Cc2ccc(C(F)(F)F)cc2)C1=O | 6% (active)
Cc1noc(C)c1CSc1ncnc2sc3c(c12)CCCCC3 | 4% (active)
CN(C)C(=O)c1cc(C(=O)c2ccc(Cl)cc2Cl)c[nH]1 | -4% (inactive)
Cc1ccc(NS(=O)(=O)c2ccc(NC(=O)c3ccccc3C(=O)O)cc2)cc1C | -5% (inactive)
CON/C=N/C(=S)Nc1ncc(C(F)(F)F)cc1Cl | 65% (active)

Compound | activity increase over dofetilide control, less the hit threshold
O=C(OCc1ccccc1)C1=NNC2C(=O)N(c3ccc(Br)cc3)C(=O)C12 (centres undefined) | -2% (inactive)
Cc1ccc(C(=O)NNC(=S)NC(=O)c2ccccc2)cc1 | -40% (inactive)
COc1ccc(C(=O)O/N=C(\N)c2ccccn2)cc1[N+](=O)[O-] | -11% (inactive)
CCOc1ccc(-n2c(C)c(C(C)=O)c3cc(O)ccc32)cc1 | -14% (inactive)
O=C(NC(=S)Nc1nc(-c2ccccc2)cs1)c1cccs1 | 17% (active)
CCOC(=O)/C(C)=N/NC(=O)c1cccc([N+](=O)[O-])c1 | 3% (active)
NC(=O)Cn1c2[n+](c3ccccc31)CC(O)CS2 (centres undefined) | -24% (inactive)
O=C(CSc1nc(N2CCCCC2)nc(N2CCCCC2)n1)c1ccccc1 | -16% (inactive)
O=C(CCl)NCCN1C(=O)S/C(=C\c2cccnc2)C1=O | -5% (inactive)
CCCCc1c(O)nc(SCC(=O)O)[nH]c1=O | -16% (inactive)
CCn1ccnc1CN1CCCC(CO)(Cc2cccc(OC)c2)C1 (centres undefined) | -11% (inactive)
Cc1sc2nc(C(C)C)nc(SCC(=O)NCc3ccco3)c2c1C | 16% (active)
C/C(=N\NC(=O)c1ccoc1C)c1cccc2ccccc12 | -13% (inactive)
C/C(=N\NC(=O)c1cc2ccccc2cc1O)c1ccccn1 | -10% (inactive)
COc1ccc(-c2cc(C(F)(F)F)nc(N3CCCCC3)n2)cc1OC | -19% (inactive)
COC(=O)CNC(=S)NC(=O)c1ccc(C(C)(C)C)cc1 | -8% (inactive)
CCN(CC(=O)NCc1ccc(Cl)cc1)C(=O)CCOc1ccc(C)cc1 | -14% (inactive)
Cc1cc(C(=O)CCC(=O)NC(C)c2ccc(S(N)(=O)=O)cc2)c(C)s1 (centres undefined) | -15% (inactive)
NNC(=O)CNc1ccccc1Cl | -9% (inactive)
S=c1nn[nH]n1C12CC3CC(CC(C3)C1)C2 | 27% (active)
CC(=O)c1c(C)nc(C)nc1NC(=O)C(C)C | -16% (inactive)
CCC1(CC)Cc2ccccc2-c2[nH]c(=S)[nH]c(=O)c21 | -6% (inactive)
O=C(Cc1ccccc1)Nn1c(-c2ccccc2)nc2ccccc2c1=O | -15% (inactive)
Nc1nonc1-n1nnc(C(=O)N/N=C/c2cccc(Cl)c2Cl)c1CN1CCCC1 | 5% (active)
COc1cc(OC)cc(C(=O)NC(=S)N2CCCCCC2)c1 | -12% (inactive)

Compound | activity increase over dofetilide control, less the hit threshold
CCN(Cc1ccccc1)C(=S)NC(=O)c1ccccc1Br | 47% (active)
O=C(Nc1nc(-c2ccccc2)c(-c2ccccc2)o1)c1ccc(F)cc1 | 17% (active)
N#Cc1c(-c2ccco2)c2c([nH]c1=S)CCCC2 | -9% (inactive)
O=C(COC(=O)/C=C/c1ccc2c(c1)OCO2)NC1CC1 | -20% (inactive)
COC(=O)c1cc2sc(Cl)cc2n1CC(=O)NCC1CCCO1 (centres undefined) | -8% (inactive)
C=CCn1c(=S)[nH]c2scc(-c3ccc(C)o3)c2c1=O | 72% (active)
Cc1nn(CCC(=O)NNC(=S)Nc2ccc(F)cc2)c(C)c1[N+](=O)[O-] | -24% (inactive)
Cc1ccc(-c2csc3nc[nH]c(=S)c23)cc1C | 36% (active)
CCOC(=O)C1=C(c2ccccc2)NC(=O)NC1c1ccc(O)c(Cl)c1 (centres undefined) | 5% (active)
COc1ccc(C(=O)NNC(=O)C(=O)Nc2ccc(C)c(Cl)c2)cc1 | 86% (active)
COCC(=O)N(Cc1ccco1)c1nnc(C2CCOC2)s1 (centres undefined) | -19% (inactive)
O=C(CNCC1CCCO1)N1CCCCCC1 (centres undefined) | -11% (inactive)
Cc1cc(-c2csc3nc[nH]c(=S)c23)cc(C)c1C | 14% (active)
CC1(OC(=O)C2CCCC2)C(=O)C=C2C=C(c3ccc(C#N)cc3)OC=C2C1=O (centres undefined) | -18% (inactive)
Cc1ccccc1C(=O)NNC(=O)C(=O)Nc1cccc(Cl)c1C | 27% (active)
CN(C)CCOC(=O)C1(c2ccccc2)CCCC1 | -3% (inactive)
O=C(CCC(=O)N1CCN(S(=O)(=O)c2ccccc2)CC1)c1cccs1 | -14% (inactive)
CN(CC(=O)Nc1ccc(OC(F)(F)F)cc1)S(=O)(=O)c1cnc[nH]1 | -9% (inactive)
Cc1ccc2c(c1)N(CCC(=O)NCc1cccnc1)C(=O)CO2 | -17% (inactive)
Cn1cc(/C=N/n2cnc3scc(-c4ccc(Cl)cc4)c3c2=O)c2ccccc21 | -10% (inactive)
Cc1cccc(NC(=S)NNC(=O)c2csc3c2CCC(C)C3)c1 (centres undefined) | -3% (inactive)
COC(=O)c1sccc1NC(=S)N1CCN(C)CC1 | -19% (inactive)
CC(C1CC2CCC1C2)n1c(-c2cccs2)n[nH]c1=S (centres undefined) | -4% (inactive)
Cc1c(OC(C(=O)O)c2ccccc2)ccc2c(-c3ccccc3)cc(=O)oc12 (centres undefined) | -3% (inactive)
C=CCN(c1ccc(Cl)cc1)S(=O)(=O)c1cccc(C(=O)O)c1 | 6% (active)

Compound | activity increase over dofetilide control, less the hit threshold
C=CCN(CC=C)C(=S)NC(=O)c1ccc(-c2ccccc2)cc1 | -2% (inactive)
N=C1SCC(=O)N1c1ncc(Cc2ccccc2Cl)s1 | -9% (inactive)
CC(=O)Nc1ccc(S(=O)(=O)N2CCC(C(=O)O)CC2)cc1 | -6% (inactive)
Cc1nc(NC(=O)c2ccco2)sc1C(=O)O | -10% (inactive)
CCCOc1ccc(C(=O)N(CC(C)C)c2c(N)n(Cc3ccccc3)c(=O)[nH]c2=O)cc1 | -7% (inactive)
COc1ccc2nc(N=Nc3c(O)ccc4ccccc34)sc2c1 | 31% (active)
Cc1c(/C=C2\SC(=O)N(CC(=O)Nc3ccc4c(c3)OCO4)C2=O)c2ccccc2n1C | -11% (inactive)
COc1ccc(CCN2C(=O)CSC2=S)cc1OC | -16% (inactive)
Cc1cc(C)nc(SCc2nnc(SCC(=O)Nc3nc(-c4ccccc4)cs3)n2-c2ccccc2)n1 | -19% (inactive)
Cc1ccc(C(C#N)c2ccc3c(C(F)(F)F)cc(C(F)(F)F)nc3n2)cc1 (centres undefined) | 8% (active)
CCn1c(O)c(N=NC2=NC(=O)CS2)c2ccccc21 | 3% (active)
Cc1ccccc1-c1nnn(CC(=O)NCc2ccc3c(c2)OCO3)n1 | -13% (inactive)
CCN(CC)CCCNC(=O)c1cn(-c2cccc(OC)c2)c(=O)c2ccccc12 | -16% (inactive)
O=C(NC(=S)Nc1nc2c(s1)CCCC2)c1ccc(C(=O)c2ccccc2)cc1 | -3% (inactive)
COc1ccc(NC(=O)C2CCN(S(=O)(=O)c3cn(C)nc3C)CC2)cc1 | -12% (inactive)
CCOC(=O)c1cnc(-n2nc(C)cc2C)nc1Nc1cccc(C(=O)O)c1 | -2% (inactive)
COC(=O)c1cccc(/C=N/NC(N)=S)c1O | -9% (inactive)
Cc1ccc(C2=NN(C(=O)CCCC(=O)O)C(c3ccc4c(c3)OCO4)C2)cc1 (centres undefined) | -23% (inactive)
Nc1nc(O)c(N=Nc2ccc(S(N)(=O)=O)cc2)c(=O)[nH]1 | 6% (active)
CC1Cc2ccccc2N1C(=S)NC(=O)c1ccco1 (centres undefined) | 6% (active)
COc1cc(/C=C2/C(=O)NN(c3ccccc3)C2=O)cc(Br)c1O | -25% (inactive)
CC(C)(C)c1cc(-c2n[nH]c(=S)n2-c2ccccc2F)n[nH]1 | 7% (active)
CC(O)C(NS(=O)(=O)c1ccc(Cl)cc1)C(=O)OCc1cc([N+](=O)[O-])cc2c1OCOC2 (centres undefined) | -12% (inactive)
COc1ccc(OCC(=O)NNC(=O)C(=O)Nc2cc(OC)ccc2OC)cc1 | 8% (active)
